# From PubChem BioAssay (EPA / NIEHS)
# Values joined by “and” are separate entries in the source; they are usually repeats but may differ in a detail not shown here. Equal entries are not always repeated. A structure can be active in one record and inactive in another. Active and inactive are the calls of the source. How the source made its calls: active means hit-call score of the fitted dose curve at least 0.9, where 1 is the maximum; inactive means score below 0.9.
# How the values were obtained:
# [1] = read-out: Human Leukocyte Antigen - DR isotype (HLADR), HLA-DRA (gene 3122); assay: BSK_BE3C_HLADR: BioMAP Diversity Plus: BE3C Assay for Human Leukocyte Antigen - DR isotype (HLADR) Biomarker Activity (AID 2283032); settings: primary human bronchial epithelial cells; actives raise or lower the signal
# In short: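 BioMAP BE3C format: human bronchial epithelium, 24 h compound treatment, ELISA detection of HLA-DR, with bidirectional analysis relative to DMSO.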
# [2] = read-out: Vascular cell adhesion molecule 1 (VCAM1), VCAM1 (gene 7412); assay: BSK_4H_VCAM1: BioMAP Diversity Plus: 4H Assay for Vascular cell adhesion molecule 1 (VCAM1) Biomarker Activity (AID 2283033); settings: primary human endothelial cells (HUVEC); actives raise or lower the signal;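 on outcome: cell-surface VCAM-1 protein measured by ELISA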
# In short: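 In this human endothelial (HUVEC) system, biomarker ELISA was run 24 h after compound addition, and total protein in parallel wells was assessed by SRB at 560 nm; DMSO served as negative control.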
# [3] = read-out: Interferon-gamma inducible Protein 10 (IP10), CXCL10 (gene 3627); assay: BSK_BE3C_IP10: BioMAP Diversity Plus: BE3C Assay for Interferon-gamma inducible Protein 10 (IP10) Biomarker Activity (AID 2283034); settings: primary human bronchial epithelial cells; actives raise or lower the signal
# In short: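 BE3C cells (human bronchial epithelial, primary); 24 h exposure; ELISA for IP-10; DMSO-referenced bidirectional fit.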
# [4] = read-out: Monokine induced gamma interferon (MIG), CXCL9 (gene 4283); assay: BSK_BE3C_MIG: BioMAP Diversity Plus: BE3C Assay for Monokine induced gamma interferon (MIG) Biomarker Activity (AID 2283035); settings: primary human bronchial epithelial cells; actives raise or lower the signal;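 on outcome: MIG protein measured by ELISA in BE3C cultures after 24 h of dosing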
# In short: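 ELISA quantified MIG after 24 h exposure of primary bronchial epithelial cultures, analysed in both directions relative to DMSO. Cytotoxicity tracked in parallel cultures by sulforhodamine B staining.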
# [5] = read-out: Transforming growth factor beta 1 (TGFb1), TGFB1 (gene 7040); assay: BSK_BE3C_TGFb1: BioMAP Diversity Plus: BE3C Assay for Transforming growth factor beta 1 (TGFb1) Biomarker Activity (AID 2283036;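 on outcome: TGF-b1 protein level measured by ELISA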); settings: primary human bronchial epithelial cells; actives raise or lower the signal
# In short: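 TGF-b1 measured via ELISA, 24 h after chemical dosing of human bronchial epithelial cells (BE3C). Overt cytotoxicity assessed in parallel by SRB (0.1%, TCA-fixed, 560 nm); analysis bidirectional relative to DMSO.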
# [6] = read-out: urokinase plasminogen activator (uPA), PLAU (gene 5328); assay: BSK_BE3C_uPA: BioMAP Diversity Plus: BE3C Assay for urokinase plasminogen activator (uPA) Biomarker Activity (AID 2283038); settings: primary human bronchial epithelial cells; actives raise or lower the signal;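 on outcome: uPA protein level quantified by ELISA in cell cultures; uPA read one day after compound addition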
# In short: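 ELISA for uPA on human primary bronchial epithelial cultures 24 h post-treatment, gain or loss against DMSO. Parallel SRB staining (0.1% after 10% TCA fixation, 560 nm) assessed overt cytotoxicity.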
# [7] = read-out: Urokinase-type plasminogen activator receptor (uPAR), PLAUR (gene 5329); assay: BSK_BE3C_uPAR: BioMAP Diversity Plus: BE3C Assay for Urokinase-type plasminogen activator receptor (uPAR) Biomarker Activity (AID 2283039); settings: primary human bronchial epithelial cells; actives raise or lower the signal;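 on outcome: uPAR protein level measured by ELISA on the cells; cells exposed to compound for one day before measurement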
# In short: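 Chemically treated human bronchial epithelial cells (lung primary) are assayed for uPAR by ELISA after 24 h, with data fitted in both directions using DMSO as negative control.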
# [8] = read-out: Interleukin-6 (IL6), IL6 (gene 3569); assay: BSK_CASM3C_IL6: BioMAP Diversity Plus: CASM3C Assay for Interleukin-6 (IL6) Biomarker Activity for (AID 2283040); settings: primary human coronary artery smooth muscle cells; actives raise or lower the signal
# [9] = read-out: Plasminogen activator inhibitor-1 (PAI1), SERPINE1 (gene 5054); assay: BSK_BE3C_PAI1: BioMAP Diversity Plus: BE3C Assay for Plasminogen activator inhibitor-1 (PAI1) Biomarker Activity (AID 2283037); settings: primary human bronchial epithelial cells; actives raise or lower the signal
# In short: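 In this multiplexed primary-cell system, bronchial epithelial cells receive test chemical and are sampled at 24 h. PAI-1 is read by ELISA, with DMSO serving as negative control for bidirectional fitting.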
# [10] = read-out: Tissue plasminogen activator (tPA), PLAT (gene 5327); assay: BSK_BE3C_tPA: BioMAP Diversity Plus: BE3C Assay for Tissue plasminogen activator (tPA) Biomarker Activity (AID 2283041); settings: primary human bronchial epithelial cells; actives raise or lower the signal;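 on outcome: tPA level quantified by ELISA one day after compound addition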
# In short: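 Using human lung primary bronchial epithelial cells, tPA was measured by ELISA 24 h after dosing; data fitted relative to DMSO.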
structure (smiles),measurement,setting,value
COC1=CC(=O)C[C@@H](C)[C@]12Oc1c(Cl)c(OC)cc(OC)c1C2=O,outcome,[1],inactive
same,outcome,[2],inactive
same,outcome,[3],inactive
same,outcome,[4],inactive
same,outcome,[5],inactive
same,outcome,[6],inactive
same,outcome,[7],inactive
same,outcome,[8],inactive
O=C(NO)c1ccccc1,outcome,[1],inactive
same,outcome,[2],inactive
same,outcome,[3],inactive
same,outcome,[4],inactive
same,outcome,[5],inactive
same,outcome,[9],inactive
same,outcome,[6],inactive
same,outcome,[7],inactive
same,outcome,[8],inactive
same,outcome,[10],inactive
O=C1c2ccc(O)c(O)c2C(=O)c2c(O)ccc(O)c21,outcome,[1],inactive
same,outcome,[2],inactive
same,outcome,[3],inactive
same,outcome,[4],inactive
same,outcome,[5],inactive
same,outcome,[6],inactive
same,outcome,[7],inactive
same,outcome,[8],inactive
same,outcome,[10],inactive
CCCCC(CC)C(=O)OCCOCCOCCOCCOC(=O)C(CC)CCCC (stereo not given),outcome,[1],inactive
same,outcome,[2],inactive
same,outcome,[3],inactive
same,outcome,[4],inactive
same,outcome,[5],inactive
same,outcome,[6],inactive
same,outcome,[7],inactive
same,AC50,[8],11.3 µM (active)
same,outcome,[10],inactive
CN(C)CCOC(c1ccccc1)c1ccccc1,outcome,[1],inactive
same,AC50,[2],2.03 µM (active)
same,outcome,[3],inactive
same,outcome,[4],inactive
same,outcome,[5],inactive
same,outcome,[9],inactive
same,outcome,[6],inactive
same,outcome,[7],inactive
same,outcome,[8],inactive
same,outcome,[10],inactive
C=CC(=C)CC/C=C(\C)CCC=C(C)C,outcome,[1],inactive
same,outcome,[2],inactive
same,outcome,[3],inactive
same,outcome,[4],inactive
same,outcome,[5],inactive
same,outcome,[9],inactive
same,outcome,[6],inactive
same,outcome,[7],inactive
same,outcome,[8],inactive
same,outcome,[10],inactive
CCCCCc1ccc(O)cc1,AC50,[1],27.2 µM (active)
same,AC50,[2],24.9 µM (active)
same,AC50,[3],16.6 µM (active)
same,AC50,[4],32.8 µM (active)
same,AC50,[5],20 µM (active)
same,AC50,[9],20 µM (active)
same,AC50,[6],27.2 µM (active)
same,AC50,[7],30.5 µM (active)
same,AC50,[8],20 µM (active)
same,AC50,[10],11.6 µM (active)
CCCCc1oc2ccccc2c1C(=O)c1cc(I)c(OCCN(CC)CC)c(I)c1,AC50,[1],15.1 µM (active)
same,AC50,[2],19.6 µM (active)
same,AC50,[3],12 µM (active)
same,AC50,[4],23.3 µM (active)
same,AC50,[5],12.2 µM (active)
same,AC50,[9],18.8 µM (active)
same,AC50,[6],20.1 µM (active)
same,AC50,[7],20.6 µM (active)
same,AC50,[8],27.8 µM (active)
same,AC50,[10],9.06 µM (active)
Oc1cc2ccccc2cc1O,outcome,[1],inactive
same,outcome,[2],inactive
same,outcome,[3],inactive
same,outcome,[4],inactive
same,outcome,[5],inactive
same,outcome,[9],inactive
same,outcome,[6],inactive
same,outcome,[7],inactive
same,outcome,[8],inactive
same,outcome,[10],inactive
OCC(F)(F)C(F)(F)C(F)(F)C(F)(F)C(F)(F)C(F)(F)C(F)(F)C(F)(F)C(F)(F)C(F)(F)C(F)(F)F,AC50,[1],251 nM (active) and 154 nM (active)
same,outcome,[2],inactive
same,AC50,[3],0.218 µM (active)
same,outcome,[3],inactive
same,outcome,[4],inactive
same,outcome,[9],inactive
same,outcome,[6],inactive
same,outcome,[7],inactive
same,outcome,[8],inactive
same,outcome,[10],inactive
O=P(O)(O)CCC(F)(F)C(F)(F)C(F)(F)C(F)(F)C(F)(F)C(F)(F)F,outcome,[1],inactive
same,outcome,[2],inactive
same,AC50,[3],3.21 µM (active)
same,outcome,[3],inactive
same,outcome,[4],inactive
same,outcome,[6],inactive
same,outcome,[7],inactive
same,outcome,[8],inactive
same,outcome,[10],inactive
Cc1ccc(C(=O)c2ccccc2)cc1,outcome,[1],inactive
same,AC50,[2],30.2 µM (active)
same,outcome,[3],inactive
same,outcome,[4],inactive
same,outcome,[5],inactive
same,outcome,[9],inactive
same,outcome,[6],inactive
same,outcome,[7],inactive
same,outcome,[8],inactive
same,outcome,[10],inactive
C[C@]12CC[C@@H]3c4ccc(O)cc4CC[C@H]3[C@@H]1C[C@@H](O)[C@@H]2O,outcome,[1],inactive
same,outcome,[2],inactive
same,outcome,[3],inactive
same,outcome,[4],inactive
same,outcome,[5],inactive
same,outcome,[9],inactive
same,outcome,[6],inactive
same,outcome,[7],inactive
same,outcome,[8],inactive
same,outcome,[10],inactive
